# In PubChem BioAssay AID1631 (National Center for Advancing Translational Sciences (NCATS), 2009):
# The campaign covered roughly 260,000 compounds. About 890 (0.34%) were called active. About 1% were inconclusive and are not listed. The call rests on the fitted dose curve; in most records, active means well fitted activation curve with a large enough effect; inconclusive means small, poorly fitted or top-dose-only effect; inactive means no such curve, though single readings can be large or run the other way. The list comes from a sample in which actives are over-represented; it also holds similar structures and randomly drawn compounds.
# Target: Pyruvate kinase PKM (Homo sapiens) (UniProt P14618)
# Sequence (P14618 whole entry, looked up, canonical isoform): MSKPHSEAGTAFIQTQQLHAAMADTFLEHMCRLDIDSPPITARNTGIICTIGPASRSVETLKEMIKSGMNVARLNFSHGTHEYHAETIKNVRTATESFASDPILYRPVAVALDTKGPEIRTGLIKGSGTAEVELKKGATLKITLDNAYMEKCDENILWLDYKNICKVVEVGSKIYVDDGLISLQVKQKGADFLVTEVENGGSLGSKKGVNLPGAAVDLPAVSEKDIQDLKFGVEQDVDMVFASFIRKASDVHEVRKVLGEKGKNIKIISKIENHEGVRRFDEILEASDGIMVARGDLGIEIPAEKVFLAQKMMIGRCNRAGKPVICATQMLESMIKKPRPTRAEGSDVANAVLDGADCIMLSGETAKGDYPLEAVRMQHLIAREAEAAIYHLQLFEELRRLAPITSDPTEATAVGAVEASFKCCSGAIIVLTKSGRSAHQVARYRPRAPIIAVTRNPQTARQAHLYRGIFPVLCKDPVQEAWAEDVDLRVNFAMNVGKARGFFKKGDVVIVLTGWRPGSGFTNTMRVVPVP
# Assay: qHTS Assay for Activators of Human Muscle isoform 2 Pyruvate Kinase; further: nearly all actives have a fitted effect of over 55% in size
# Settings: purified PKM2, Kinase-Glo ATP luminescence; Potency: activation; series mostly up to 57.5 µM; activation: at the top concentration
# Excerpt: NIH Chemical Genomics Center [NCGC] Matthew G. Vander Heiden, M.D., Ph.D. [Harvard Medical School, 77 Avenue Louis Pasteur, Boston, MA 02115] MLPCN Grant: 1 R03 MH085679-01 NCGC Assay Overview: Human pyruvate kinase muscle 2 (hPK-M2) enzyme was supplied as a highly purified (>95% pure) preparation from Harvard Medical School and assayed for its ability to generate ATP from ADP using phosphoenolpyruvate (PEP) as a substrate. ATP generation was detected in a coupled reaction by luciferase-mediated luminescence, an ATP-dependent process. […] The enzyme was assayed at an intermediate level of activity to screen for both inhibitors and activators.
# NCGC Assay Protocol Summary: Three uL of substrate mix (at r.t.) in assay buffer (50 mM Imidazole pH7.2, 50 mM KCl, 7 mM MgCl2, 0.01% Tween 20, 0.05% BSA) was dispensed into white solid bottom 1,536 well microtiter plates so that the final concentrations of substrates in the assay were 0.1 mM ADP and 0.5 mM PEP. 23 nL of compound were delivered by a pin tool and 1 uL of enzyme mix in assay buffer (4 degree Celsius) was added. Plates were incubated at room temperature for 1 hour. Two uL of detection mix (Kinase-Glo, Promega; at 4 degree Celsius protected from light) was added and luminescence read by a ViewLux (Perkin Elmer) at 5 second exposure/plate. Data were normalized to the uninhibited and AC100 inhibition (no enzyme). To monitor activation, the first column contained a titration of the activator, NCGC00031955-01 (16-point 1:2 dilutions in duplicate starting at 57 uM) and the first 16 rows of column 4 contained 57 uM of NCGC00031955-01.
# On the % scale 0 is the no-effect control and ±100 the full control effect; potency means the concentration at half of the fitted maximal effect.
Compound,Potency,activation
CCS(=O)(=O)Nc1ccc(C2=NN(C(C)=O)C(c3cccs3)C2)cc1 (centres undefined),4.47 µM (active),–
Cc1cc(C(F)(F)F)nc(SCC(=O)Nc2nccs2)n1,–,8.51% (inactive)
O=C(c1ccccc1)N1CCN(C(=O)c2cc3nc(-c4ccccc4)cc(C(F)(F)F)n3n2)CC1,–,0.418% (inactive)
CC(C)c1ccc(NC(=O)C2CCCN(S(=O)(=O)c3cccnc3)C2)cc1 (centres undefined),–,0.269% (inactive)
O=C(C1CCC(=O)N(C2CC2)C1)N1CCN(c2ccc(Cl)cc2)CC1 (centres undefined),–,6.03% (inactive)
N#C[C@]1(S(=O)(=O)c2ccccc2)C[C@@H]2ON=C(c3cccc(Br)c3)[C@@H]2C1,–,-14.9% (inactive)
Cc1cc(S(=O)(=O)NCc2ccccn2)c(Cl)cc1Cl,–,"-2.1% [at 11.5 µM, 0% is enzyme alone, no compound] (inactive)"
COc1ccc(NS(=O)(=O)c2ccc(N3CCN(CCO)CC3)c([N+](=O)[O-])c2)cc1,–,-1.52% (inactive)
CCOc1ccc(NS(=O)(=O)c2ccc(OCC(=O)NCCCOC)cc2)cc1,–,7.89% (inactive)
Fc1ccc(/C=N/Nc2nc(-c3cccnc3)nc3ccccc23)cc1,–,9.27% (inactive)
C/C=C\C=C\C(=O)N1CC2(CC(c3cccc(NC(=O)/C(C)=C\C)c3)=NO2)C[C@H]1C(N)=O (some centres undefined),3.55 µM (active),–
C/C(=N\NC(=O)c1ccoc1C)c1ccccc1O,–,-13.3% (inactive)
COc1nnc(-c2ccc(C)c(S(=O)(=O)N(C)C)c2)c2ccccc12,–,-1.4% (inactive)
O=C(/C=C/c1ccc([N+](=O)[O-])o1)NNC(=O)c1ccc(F)cc1,–,-6.12% (inactive)
CC(C)(C)NC(=O)Cn1nnc(-c2ccccc2Cl)n1,–,7.5% (inactive)
O=C(NCc1cccs1)C1CCN(S(=O)(=O)c2ccc(Cl)cc2)CC1,14.1 µM (active),–
Cc1cc(NC(=O)CSc2nnc(-c3ccc(Cl)s3)o2)no1,2.51 µM (active),–
COC(=O)c1ccc(CN2CCCC(C(=O)Nc3cccc(-n4cnnn4)c3)C2)cc1 (centres undefined),–,0.254% (inactive)
CC(C)c1ccc(S(=O)(=O)N2CCN(C(=O)c3ccc(N4CCCC4)c([N+](=O)[O-])c3)CC2)cc1,–,12.8% (inactive)
COc1ccccc1-c1nnc(SCC(=O)Nc2cc(C)on2)o1,–,29.6% (inactive)
Cc1ccc(C)c(OCc2cc(C(=O)N3CCN(c4cnccn4)CC3)no2)c1,–,-0.313% (inactive)
CC(C)c1ccc(NC2CCCN(C(=O)c3ccncc3)C2)cc1 (centres undefined),–,4.09% (inactive)

Compound,Potency,activation
O=C(Nc1ncc([N+](=O)[O-])s1)C1COc2ccccc2O1 (centres undefined),–,-15.3% (inactive)
COc1cc(NC(=O)C2=CC(c3ccc(C)cc3)=NS(=O)(=O)N2C)cc(OC)c1OC,–,-11.3% (inactive)
CCOc1ccccc1N1C(=O)CC(Sc2nccc(C)n2)C1=O (centres undefined),–,4.68% (inactive)
Cc1cc(NC(=O)c2ccco2)c(=O)n(Cc2c(F)cccc2Cl)c1,–,0.6% (inactive)
COc1cccc(NC(=O)CSc2nnc(Cc3ccc(OC)c(OC)c3)o2)c1,14.1 µM (active),–
O=C(NCc1ccccn1)c1c(O)c2c([nH]c1=O)CCCC2,3.16 µM (active),–
O=C(NCCN1CCN(C(=O)c2cccc([N+](=O)[O-])c2)CC1)C(=O)NCc1ccc(Cl)cc1,–,2.86% (inactive)
COCCNc1cc(-c2ccccc2)nc2cc(-c3cccc(F)c3)nn12,–,3.4% (inactive)
Cc1cc(C)cc(OCc2nnc(SCC(=O)Nc3ccccc3)o2)c1,–,-6.56% (inactive)
COc1cccc(OCC(O)CNC(=O)c2oc3c(C)c(C)ccc3c2C)c1 (centres undefined),–,-3.96% (inactive)
Cc1nc(SCC(=O)Nc2cc(C)on2)c2c(C)c(C)sc2n1,–,10.7% (inactive)
COc1ccccc1-c1nnc(SCC(=O)Nc2ccccc2)o1,–,10.7% (inactive)
Clc1cccc(Cl)c1OCCOCCNCc1ccccc1,–,-2.65% (inactive)
O=C(NCc1ccc(Cl)cc1)c1cc2c(nc3sccn32)s1,–,2.77% (inactive)
Cc1nc(SCC(=O)N2CC(=O)Nc3ccccc32)c2c(C)c(C)sc2n1,12.6 µM (active),–
COc1ccc(-c2oc3ncnc(NCCCO)c3c2-c2ccc(OC)cc2)cc1,–,1.83% (inactive)
C=CCNC(=O)CSc1nc2scc(-c3ccco3)c2c(=O)n1CC=C,–,11.1% (inactive)
CCCn1c(C2CCCN2c2nc(-c3ccc(OC)cc3)cs2)nc2ccccc21 (centres undefined),–,-18.9% (inactive)
COC(=O)COc1ccc(S(=O)(=O)Nc2ccc(NC(C)=O)cc2)cc1,–,0.72% (inactive)
COC(=O)c1[nH]c2cccc(C)c2c1NC(=O)CN1CCCc2ccccc21,–,1.83% (inactive)
CCc1ccccc1OCC(=O)Nc1ccc2c(c1)OCCO2,–,8.35% (inactive)
COc1cc(/C=N\Nc2nc(-c3cccs3)c(NC(C)=O)s2)ccc1O,11.2 µM (active),–

Compound,Potency,activation
NS(=O)(=O)c1cccc(NC(=O)CN2CCCc3ccccc32)c1,–,0.49% (inactive)
CC(=O)OCCN(CCCn1c(-c2ccncc2)nc2ccccc21)c1nc(-c2ccc(C)cc2)cs1,–,-0.825% (inactive)
COc1cc(/C=C/C(=O)N2CCc3ccccc3C2)cc(OC)c1OC,–,0% (inactive)
O=C(Nc1ccc(Cl)cc1)c1cccc(OC(=S)N2CCOCC2)c1,–,-0.431% (inactive)
C=CCn1c(SCC(=O)NCC2CCCO2)nc2sc(C)c(C)c2c1=O (centres undefined),–,1.8% (inactive)
Cc1ccc(-n2ncc3c2CC(C)(C)CC3NC(=O)Cc2c(C)noc2C)cc1 (centres undefined),–,1.76% (inactive)
O=C(Nc1nnc(S(=O)(=O)N2CCCCCC2)s1)c1cccc(Br)c1,–,-6.77% (inactive)
CCOc1cc(/C=N/Nc2cc(C)nc3ccc(C)cc23)ccc1O,–,2.65% (inactive)
CC(=O)c1cc(C#N)c(SCC(=O)C(C)(C)C)nc1C,–,-4% (inactive)
CC1CCN(C2=NC(=O)/C(=C/c3ccc(O)cc3)S2)CC1,–,"-2.26% [at 11.5 µM, 0% is enzyme alone, no compound] (inactive)"
CCn1c(SCc2cc(=O)n3ccsc3n2)nc2ccccc21,–,-1.44% (inactive)
O=C(CNC(=O)c1ccc(F)cc1)c1ccccc1,–,"0.121% [at 11.5 µM, 0% is enzyme alone, no compound] (inactive)"
C=CCNC(=S)/N=c1/ccccn1Cc1ccccc1,–,-5.18% (inactive)
CN(NS(=O)(=O)c1cccs1)c1ncc(C(F)(F)F)cc1Cl,–,-6.67% (inactive)
CCOc1ccccc1NC(=S)NC(=O)CCc1ccccc1,–,4.02% (inactive)
CC(=O)Nc1cccc(Nc2nc(-c3cccs3)nc3ccccc23)c1,–,3.06% (inactive)
O=C(NC(=S)Nc1ccc(Cl)cc1Cl)C1CC1,–,0.937% (inactive)
CCCOc1ccc(/C=N/NC(=O)C2CC2)c(OCCC)c1,–,-0.336% (inactive)
Cc1ccc2nc(C)cc(N/N=C/c3ccc(F)cc3)c2c1,15.8 µM (active),–
Cc1cc(C)n(C(=O)c2ccc(S(=O)(=O)N3CCCC3)cc2)n1,–,0.764% (inactive)
